Assay results published in the supplement of paper PMC6555819.

Tested on: VDR:RXRa (NR concentration 270 nM, RXRa partner concentration 90 nM)
Test: PBM binding z-score (relative to random genomic background probes); higher = stronger binding; sequences stand for … in GC…GCGATTGACAGCGTAGAATGAAGG
Procedure: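 Protein-binding microarray (Agilent 4x180K custom design, double-stranded 60-nt probes: 5' GC cap, 34-nt variable region, 24-nt constant primer region; full probe sequence given). Purified or IVT nuclear receptor:RXRα heterodimers (3:1 NR:RXRα, mostly 270:90 nM) or homodimers were incubated for 1 h in PBS with 2% milk and no ligand, then detected with Alexa488 antibodies. Fluorescence from o1-orientation probes (~5 replicates averaged) was converted to z-scores against 500 random hg19 background probes. Variable regions are seed direct-repeat (DR0–DR5) sites, all their single-nucleotide variants and half-site ablations.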

Row | Sequence | PBM binding z-score
1 | GCTTACGGGTCAAAGGTTATAGCTTGAATAGAAT | 5.25
2 | TCATATAGGTAAAAGGTGGAAGTCGGTGTGGTAA | 1.11
3 | TCTTGTAGATCAAGAGAGGTTAAGAAAGTGCGCT | 1.77
4 | AGAATGAGGTTACCAAATATCAGGGAAACGCTTG | 1.34
5 | TAGCCTAGGTCAGTCAGGGGCCAGTATAGAAAGC | 0.785
6 | AATACAGGGTCATGGTAGGCCAGAGTACGCACAG | 4.95
7 | CCTAGCAGGCCAGGATCACTCAAGCATTTCGCTT | -0.583
8 | CCTTACGGGTCACTGACAGGCTATAGCATTTGGA | 3.07
9 | GGAGACAGGTGAAACGCAGGTAACTCAGGGTGGC | -0.319
10 | CCTAGCAGGCCAATCTGGGTCACTAAAGGCTTGA | 0.366
11 | TCTGCTAGGTCAGTTGGTCAGCTACCGAGCTGCC | 0.106
12 | TCGAGTAGGTTACCAATGGGGCATTCCGCTTTCT | 0.11
13 | CCTAGTTGGTCAAAGTCACACACGCTATAGGTAC | 0.996
14 | CGTCAAAGTTCAAGGTAACGTAACAGAAAGCAGC | 3.78
15 | AGAATGAGGTTATACGTTGATCAGGGAAGAAAGT | 1.39
16 | CCAGACAGGTGAGAAGGTAACCCAGCCTCGATTA | -0.04
17 | CCTACTGGGCCAAAGCTCATTGATTCCAATGCTC | -0.593
18 | ATCTCTAGGTAAGGATAGTTCAGTGAATGCAAAT | 0.733
19 | AGTCAAAGTCCATCTAGGTAACGTAAGATATGCT | 0.131
20 | GTACCCAGGTGAATAGGTCGTTGATGAGTAGGCG | 0.54

Row | Sequence | PBM binding z-score
21 | CCTGCTAGGGCAATGGTCAGCTAAAGCAGCTCGC | -0.874
22 | CCTAGCAGGCCAATCTGGGTCACTCTAGGCTTGA | 0.251
23 | AATACAGGGTCACTAGGCCAGAGAAGGTACGAAT | 4.08
24 | GCAGACAGGTGAAACGCAGCTAACTCAGGGTGGC | -0.847
25 | AGAATGAGGTGATACGTAGATCAGGGAAGAAAGT | -0.0206
26 | ATCGCAAGGTCGAAGGTGAGTATACCCACCCGAA | 1.8
27 | AGAATGAGGTTACCAAAGATTAGGGAAACGCTTG | 1.05
28 | CCTATTGGGCCAAAAAGGTCATTGATGCCGATAA | 5.02
29 | ATCGAAAGGTCGAGGCGAGTATAGAGAAAGGGAA | 2.33
30 | CGTCCAAGGTCAAGGTCAGTTAAAGAGACTCGAA | 4.83
31 | CGTCCAAGGTCCGAGAGGTCAGTGAATGCCGAGT | 3.27
32 | AGAATGAGGCTATTAAGATCAGGGAATTGCGGTC | -0.0838
33 | CGAACGAGGGCATGCGTTGATAGCAAATGCCGAT | 0.672
34 | TCTATTAGTTGATTAGGGGAACCGAAACAGCGGA | 0.739
35 | TCGTGTAGATCAAAGGTTAAGAAAGCCGAAGCCT | 1.45
36 | TAGCCTAGGTCAGTTCGGGCCAGTATACGCTATA | 0.785
37 | CCTAGCAGGCCAGGGTCCCTCAAGCATTTCGCTT | -0.596
38 | CCTAGCAGGCCAGTGTCACTCAAGCATTTCGCTT | -0.398
39 | ATCCCTAGGTAAAGTTCAGTGAAAGATCGATAGA | 1.37
40 | CCAGACAGGTGCGAAGGTAACTCAGCCTCGATTA | -0.435
